A selection: hits, their analogues and other compounds. The true share with any hit is near 21%.
IL1B secr inh: inhibitors of inflammasome signaling (IL-1 beta secretion). THP-1 LPS/ATP IL-1B secretion, AlphaLISA, 16 h; active compounds read low. activity change, % at 57.5 µM. actives 4.7% (n = 360,000); in the data active = activity change below about -50%; inconclusive = mostly about -30% to -49%; also: % is scaled to controls: 0 for no effect and ±100 for the full control effect
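THP-1 cells pretreated 1 hr with compounds (up to 57.5 uM final), then stimulated with LPS (250 ng/mL final) plus ATP (1.25 mM final); secreted IL-1B measured by AlphaLISA after 16 hr, decreased signal indicating inhibition.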
DT40 TDP1 CPT: growth inhibition of DT40 Tdp1-/-;hTDP1 cells with camptothecin (screen for TDP1 inhibitors) | chicken DT40 Tdp1-/-;hTDP1 cells + 20 nM CPT, ATP luminescence, 48 h | Potency, µM (highest dose often 46.2 µM), for inactives: top-dose activity change, negative = growth inhibition, most hits filed as inhibitors | actives 12% (n = 420,000) | AID 686979; also: potency is read from the fitted curve at half-maximal effect; % is scaled to controls: 0 for no effect and ±100 for the full control effect; nearly all actives have a fitted effect of over 55% in size
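Chicken DT40 Tdp1-/- cells complemented with human TDP1, 400 cells/well, exposed to compounds plus 20 nM camptothecin for at least 48 h at 37 C; viability read as ATP content by CellTiter-Glo luminescence.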
TDP1 cell noCPT: qHTS for Inhibitors of human tyrosyl-DNA phosphodiesterase 1 (TDP1): qHTS in cells in absence of CPT. DT40 Tdp1-/- hTDP1 cells, no CPT, ATP luminescence, 48 h. Potency, µM (top dose mostly 46.2 µM), without a hit: at the highest dose activity change, negative = growth inhibition, usual class: inhibitors. actives 15% (n = 420,000). AID 686978, 2013; also: potency is read from the fitted curve at half-maximal effect; % is scaled to controls: 0 for no effect and ±100 for the full control effect; nearly all actives have a fitted effect of over 55% in size
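Seeded 400 DT40-hTDP1 cells/well (vehicle DMSO, no 20 nM CPT); pinned compounds; ≥48 hr at 37 °C; CellTiter-Glo luminescence as viability measure.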
D3 antag: blocks the human D3 dopamine receptor | max response, negative = inhibition, % | D3R cells, DiscoveRx beta-arrestin luminescence, antagonist mode; active compounds read low | P35462 | actives 2.5% (n = 360,000); in the data active = max response below about -50%; inconclusive = no clear call, values can overlap the other calls; also: % is scaled to controls: 0 for no effect and ±100 for the full control effect
Target sequence (P35462 whole entry, looked up): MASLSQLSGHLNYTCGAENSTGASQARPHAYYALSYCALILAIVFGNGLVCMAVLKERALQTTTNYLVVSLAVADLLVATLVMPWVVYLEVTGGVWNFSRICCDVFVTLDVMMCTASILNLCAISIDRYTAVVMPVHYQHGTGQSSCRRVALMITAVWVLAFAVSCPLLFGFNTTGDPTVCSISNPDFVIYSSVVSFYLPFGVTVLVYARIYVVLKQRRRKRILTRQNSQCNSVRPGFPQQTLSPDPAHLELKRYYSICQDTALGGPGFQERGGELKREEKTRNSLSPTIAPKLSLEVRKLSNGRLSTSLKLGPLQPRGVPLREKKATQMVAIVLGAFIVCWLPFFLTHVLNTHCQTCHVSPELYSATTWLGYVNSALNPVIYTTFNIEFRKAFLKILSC
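Cells expressing the human receptor were seeded at 1500 cells/well, incubated overnight at 37 degrees C in 5% CO2, then exposed to library compounds with dopamine controls for 90 minutes at 37 degrees C before luminescent detection.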
DRD3 agonist: agonists of human D3 dopamine receptor; D3R DiscoveRx beta-arrestin cells, luminescence, 90 min; max activation, %; actives 0.58% (n = 410,000); in the data active = max activation above about 30%; also: 0% is about no effect
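Agonist-mode cell screen: cells plated at 1500/well and incubated overnight at 37 °C, then exposed to library compounds for 90 min at 37 °C. Detection reagent was added for 30–60 min at room temperature, and luminescence was read.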
ClpP mod: qHTS Assay for Activators of ClpP; purified B. subtilis ClpP, FRET peptide cleavage, 20 min; actives 1.9% (n = 340,000); AID 651965, 2013; ATP-dependent Clp protease proteolytic subunit (Bacillus subtilis (strain 168)), P80244; Potency, µM (doses to about 57.5 µM), inactives show top-dose activity change, negative = active; active = well fitted falling curve with a large enough effect; inconclusive = small, poorly fitted or top-dose-only effect; inactive = no such curve, though single readings can be large or run the other way; also: potency is read from the fitted curve at half-maximal effect; the source files actives as falling curves though it sought activators and does not explain the sign; nearly all actives have a fitted effect of over 65% in size
Target sequence (P80244 whole entry, looked up): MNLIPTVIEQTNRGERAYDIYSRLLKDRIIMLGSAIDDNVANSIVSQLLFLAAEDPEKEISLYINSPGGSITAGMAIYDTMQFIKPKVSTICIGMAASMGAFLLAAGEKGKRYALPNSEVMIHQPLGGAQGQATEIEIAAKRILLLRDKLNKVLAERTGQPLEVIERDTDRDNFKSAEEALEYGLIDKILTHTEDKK
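ClpP 10 microg/mL final, pH 8 Tris/KCl buffer with BSA, glycerol, Tween-20; compound pinned in; FRET-FV substrate; RT 20 min; Ex320/Em430; ΔFRET vs ADEP 5.8 microM, DMSO, no enzyme.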
Active calls of the source: *; i = inactive; ? = inconclusive; . = no result given. Unless noted, calls follow the shape of the dose curve; as a rule, active = well fitted inhibition curve with a large enough effect; inconclusive = small, poorly fitted or top-dose-only effect; inactive = flat fitted curve, though single readings scatter.

SMILES	IL1B secr inh	DT40 TDP1 CPT	TDP1 cell noCPT	D3 antag	DRD3 agonist	ClpP mod
N#Cc1ccccc1OCC(=O)OCC(=O)Nc1ccc2c(c1)OCO2	2	-8%	23%	-18	-2	-1%
c1ccc(Oc2nc(N3CCOCC3)nc(N3CCOCC3)n2)cc1	-11	?	-22%	?	-10	-1%
O=C(Nc1ccccc1)C1=C[C@H](C2CC2)C[C@H](OCCCCO)O1	14	-11%	0%	0	3	0%
O=C(NCCCc1nc2ccccc2n1CCCCOc1ccccc1)C1CCCCC1	.	?	13µM*	.	.	0%
Cc1cc(OC(C)C)nc(NCc2ccccc2)n1	4	?	13µM*	-7	-4	2%
COc1ccc(CN(C(=O)Nc2ccc(C)c(F)c2)C2CCN(C(C)=O)CC2)cc1	.	-27%	-10%	.	4	2%
CCOc1ccc(NC(=O)C2CCCN(c3nn4c(=O)cc(C)nc4s3)C2)cc1 (configuration not stated)	3	-1%	-1%	23	4	0%
CCOC(=O)c1ccc(NC(=O)C(=O)NCc2ccco2)cc1	8	-16%	-17%	-10	5	27%
Fc1ccc(CCn2c(Cn3c(-c4cnccn4)nc4ccccc43)nc3ccccc32)cc1	-26	-42%	-48%	-59*	-14	-2%
COc1ccc2cc(C(=O)C3CCCN(C(=O)Cc4c(C)noc4C)C3)ccc2c1 (configuration not stated)	3	23µM*	21µM*	4	8	.
Cc1ccc(Cn2c(=O)n(-c3cc(C)cc(C)c3)c(=O)c3oc4ccccc4c32)cc1	.	?	23µM*	.	-9	?
COc1ccccc1C(=O)Nc1ccnn1C1CCN(Cc2ccn[nH]2)CC1	i	-2%	-11%	-15	-2	1%
NC(=O)c1cc2ccccc2oc1=NCc1ccccc1	-26	-10%	-20%	-5	-1	-3%
Cc1noc(C)c1C(=O)OCC(=O)Nc1ncc(Cl)c(C)c1Cl	33	-16%	-9%	4	-5	0%
C(=N\Nc1nncc2ccccc12)/c1ccccn1	150	2.3µM*	2.9µM*	-7	8	.
C[C@@]12C(C[C@H](O)[C@@]34C[C@@H](CCC13)[C@@H](CO)C4=O)[C@](C)(C(=O)O)CC[C@@H]2O (some centres not stated)	-5	?	?	0	-9	-1%
Cc1ccccc1CN1c2ccccc2-c2nc(SCC(=O)NCc3ccccc3)ncc2S1(=O)=O	.	?	?	.	-3	32µM*
CCc1ccc2nc(N3CCN(C(=O)C(C)(C)C)CC3)sc2c1	-2	?	18µM*	1	2	0%
CCN(CC)c1ccc(/C=C/C2=C3C=CC=CC3NC=C2)cc1 (configuration not stated)	.	?	14µM*	.	.	-4%
O=C(Cn1c(C(=O)N2CCN(C3CCCC3)CC2)cc2sccc21)c1ccccc1	-14	18µM*	?	-78*	-37	-1%
Cn1cc(CN2CCC(C(=O)Nc3cccc(-c4cccc(F)c4)c3)CC2)cn1	-29	?	?	-10	-5	0%
COc1ccc(NC(=O)CCCSc2nc(-c3ccco3)cc(C(F)(F)F)n2)c(OC)c1	.	?	?	.	17	-2%
O=C(Nc1ccc2c(c1)CCCN2C(=O)c1ccccc1)c1ccccc1	-30	?	15µM*	16	2	-2%
CCCCn1cc(S(=O)(=O)c2ccc(C)c(C)c2)c(=O)c2cc(F)c(N3CCN(C)CC3)cc21	.	-4%	?	.	-9	-24%
COc1ccc(-c2cc(C(=O)N3CCN(c4ccccc4F)CC3)c3ccccc3n2)c(OC)c1	-2	?	18µM*	70	19	28µM*
SMILES	IL1B secr inh	DT40 TDP1 CPT	TDP1 cell noCPT	D3 antag	DRD3 agonist	ClpP mod
CC(=O)/C=C/c1ccc(C)o1	11	16µM*	?	3	-4	-3%
CCCCn1cc(S(=O)(=O)c2ccc(CC)cc2)c(=O)c2cc(F)c(N3CCCC(C)C3)cc21 (configuration not stated)	.	23µM*	23µM*	.	5	16µM*
Cc1c(C(=O)C(=O)N2CC=C(c3ccccc3)CC2)c2ccccc2n1C	33	2.9µM*	2.6µM*	2	4	-2%
COc1cc(-c2cc(=O)c3c(O)cc(O)cc3o2)ccc1O	-64*	21µM*	?	24	12	1%
CCCCCCCCCCN(CCCCCCCCCC)c1ccc(/C=C/c2ccnc3ccccc23)cc1	.	-24%	-28%	.	.	1%
Nc1ccn([C@H]2CC[C@@H](CO)O2)c(=O)n1	2	7.5µM*	11µM*	-4	-2	-1%
CCOC(=O)N1CCc2c(sc3c2c(=O)n(Cc2ccccc2)c(=O)n3Cc2ccccc2Cl)C1	.	?	?	.	5	-1%
CCCN1CCN(CCCNC(=O)c2cc3c(s2)-c2ccccc2OC3)CC1	?	?	?	?	-22	4%
CC(C)c1ccc(-c2nn(-c3ccccc3)cc2C2C(C#N)=C(N)OC3=C2C(=O)CC(C)(C)C3)cc1 (configuration not stated)	-29	?	18µM*	3	1	-2%
Cn1c(SCc2nc3ccccc3[nH]2)nnc1-c1cccnc1	10	-19%	-17%	5	-3	-1%
CC(=O)N(C)c1ccc(NC(=O)Nc2ccc(C)c(C)c2)cc1	?	?	18µM*	19	-9	.
COc1ccc2cc(-c3cc(C(=O)O)c4ccccc4n3)ccc2c1	28	?	?	?	6	25µM*
COc1ccc(N2CCN(C(=O)c3cc(-c4cc(OC)ccc4OC)nc4ccccc34)CC2)cc1	16	23µM*	23µM*	-22	4	0%
Cc1nnc(SCC(=O)Nc2nsc(-c3ccc(C(C)(C)C)cc3)n2)s1	1	-11%	-19%	-12	-6	-15%
CN(C)c1ccc(/C=C(/C#N)C(=O)Nc2nc3c(s2)CCN(Cc2ccccc2)C3)cc1	-3	?	?	4	-14	6%

From PubChem
